Whole data set: some 33,000 sequences, median “E-score (-0.5 to 0.5)” near -0.053, cut for the highest 2% near 0.37. The sample holds the highest values, similar sequences and a random draw of the others, so the mix is not that of the screen.
target: Hap1 (UniProt P0CE41); assay: PBM E-score (8-mer binding enrichment) (E-score (-0.5 to 0.5)); higher = stronger / more preferred TF binding; conditions: protein concentration: 200 nM; construct: GST-DNA-binding domain
Experimental: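 Universal 'all 10-mer' protein binding microarrays (Agilent AMADID 015681) probed with GST-tagged S. cerevisiae TFs (full-length or DBD) made by in vitro transcription/translation (PURExpress), about 100-200 nM. Bound TF was detected with fluorescent anti-GST. Each ungapped 8-mer (which stands for itself and its reverse complement) is scored by the PBM enrichment score (E-score), a modified Wilcoxon-Mann-Whitney statistic from -0.5 to +0.5, computed with the Universal PBM Analysis Suite. Scale: above 0.35 generally sequence-specific binding.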

UniProt P0CE41, sequence (P0CE41 whole entry, the tested form may be a part): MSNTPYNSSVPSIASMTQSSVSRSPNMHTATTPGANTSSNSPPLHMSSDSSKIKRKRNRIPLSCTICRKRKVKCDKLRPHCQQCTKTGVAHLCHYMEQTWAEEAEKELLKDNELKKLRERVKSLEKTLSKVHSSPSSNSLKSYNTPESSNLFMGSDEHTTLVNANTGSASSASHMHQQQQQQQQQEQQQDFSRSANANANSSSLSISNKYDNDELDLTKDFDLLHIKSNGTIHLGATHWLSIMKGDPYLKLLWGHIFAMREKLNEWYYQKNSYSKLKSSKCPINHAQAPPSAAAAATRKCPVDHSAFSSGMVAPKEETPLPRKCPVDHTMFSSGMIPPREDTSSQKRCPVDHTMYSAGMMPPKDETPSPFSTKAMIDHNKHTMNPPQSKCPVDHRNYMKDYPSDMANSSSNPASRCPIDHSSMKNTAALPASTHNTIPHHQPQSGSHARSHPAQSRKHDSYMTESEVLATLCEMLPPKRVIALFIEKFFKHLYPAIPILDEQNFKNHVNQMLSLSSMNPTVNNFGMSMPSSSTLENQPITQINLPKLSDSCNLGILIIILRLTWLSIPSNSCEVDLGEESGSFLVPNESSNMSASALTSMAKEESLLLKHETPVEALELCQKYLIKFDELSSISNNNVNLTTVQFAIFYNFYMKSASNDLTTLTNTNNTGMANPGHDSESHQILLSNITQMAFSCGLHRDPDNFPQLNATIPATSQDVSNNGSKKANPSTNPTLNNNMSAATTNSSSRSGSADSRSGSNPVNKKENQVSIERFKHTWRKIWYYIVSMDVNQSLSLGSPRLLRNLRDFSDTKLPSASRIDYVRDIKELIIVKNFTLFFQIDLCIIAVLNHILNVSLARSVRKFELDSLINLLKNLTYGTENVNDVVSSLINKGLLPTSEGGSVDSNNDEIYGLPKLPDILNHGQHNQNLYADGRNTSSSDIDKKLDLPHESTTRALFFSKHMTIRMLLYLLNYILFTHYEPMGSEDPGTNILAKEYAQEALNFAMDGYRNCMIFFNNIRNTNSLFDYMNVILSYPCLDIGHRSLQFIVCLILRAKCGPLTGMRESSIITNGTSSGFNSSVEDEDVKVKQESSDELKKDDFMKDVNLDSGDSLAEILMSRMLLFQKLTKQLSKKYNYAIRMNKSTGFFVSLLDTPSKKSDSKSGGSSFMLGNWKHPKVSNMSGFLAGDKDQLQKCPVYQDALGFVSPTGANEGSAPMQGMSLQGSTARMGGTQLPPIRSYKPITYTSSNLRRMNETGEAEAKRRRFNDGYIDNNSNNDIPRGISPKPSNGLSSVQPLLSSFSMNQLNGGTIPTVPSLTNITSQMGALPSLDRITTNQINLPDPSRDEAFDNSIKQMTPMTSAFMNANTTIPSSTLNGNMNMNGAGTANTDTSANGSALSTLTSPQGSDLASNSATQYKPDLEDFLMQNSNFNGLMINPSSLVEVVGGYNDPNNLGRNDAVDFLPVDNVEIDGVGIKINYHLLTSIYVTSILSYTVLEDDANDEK

Point of comparison: ATCGGCCC, “PBM E-score” value 0.379. Against it:
- GGCGGAGA — lower, 0.36
- CGCGGAGA — higher, 0.397
- AGCGGAGC — lower, 0.223
- ATCGGAGC — higher, 0.396
- ATCGGGTA — lower, 0.283
- ATCAGAGC — lower, -0.0942
- ATCGGGTG — lower, 0.37
- ACGAACCA — lower, -0.038
- CTCCTATA — lower, -0.327
- AGATCACG — lower, -0.113
- GAATTTAC — lower, 0.0854
- ACGCCTCC — lower, 0.00213
- AGAAAAAG — lower, -0.0187
- ATCGGAGG — lower, 0.227
- CTCGGAGA — higher, 0.407
- GTCGGAGA — lower, 0.355
- CTCGGAGC — lower, 0.322
- CTTGGAGA — lower, -0.0528
- ATCGGAGA — higher, 0.415
- ACGATTTC — lower, 0.0291
- ATATGGAC — lower, -0.0394
- GGTCTGCA — lower, 0.0455
- AATTCGGA — higher, 0.414
- CATTCGGA — lower, 0.321
- AATTCGGG — lower, 0.287
- TATTCGGA — lower, 0.37
- AATTCGGC — lower, 0.131
- GATTCGGA — lower, 0.299
- CAACAGCG — lower, -0.0733
- AGATTACA — lower, 0.0437
- CACCACGC — lower, -0.201
- GACATCCA — lower, -0.175
- ATAACCAA — lower, -0.182
- ACCCTGGC — lower, -0.146
- GCAAGAGC — lower, -0.151
- AGATTCTG — lower, -0.14
- ATCTGCCG — lower, 0.318
- CAACACCG — lower, 0.13
- AAACACCG — higher, 0.388
- AAACACCT — lower, -0.0632
- TCAAAAGA — lower, -0.152
- CCACTTTA — lower, -0.00297
- TCCGCCCA — lower, 0.209
- AATGCCTC — lower, -0.116
- TGGAGCAA — lower, -0.195
- CGGAGCTA — higher, 0.443
- CGGAGCTC — lower, 0.313
- AGGAGCTA — lower, -0.192
- CGGAGCAC — lower, 0.196
- CGGAGCAA — higher, 0.394
- CGGAGCGC — lower, 0.258
- AACAAAGC — lower, -0.0164
- AGCGCATG — lower, -0.2
- ATTGACCC — lower, -0.0115
- GCCTGCTA — lower, -0.152
- ACCGAAGA — lower, 0.207
- CCCGAAAG — lower, 0.298
- GCCGAAAA — lower, 0.345
- CCCGAAAC — lower, 0.208
- GCCGAAAC — higher, 0.38
- TCCGAAGA — higher, 0.419
- ACCGAAAC — lower, 0.323
- TCCGAACA — higher, 0.381
- CCCGAAGA — lower, 0.284
- GCCGAACA — lower, 0.233
- CCCGAAAA — higher, 0.426
- ACCGAACA — lower, 0.265
- GGCGAAAC — lower, 0.194
- CGGCGGTC — lower, 0.244
- CAGCGCGC — lower, 0.057
- CTTTCAGC — lower, 0.0716
- TGCGAAAA — lower, -0.00129
- TCCGAAAA — higher, 0.393
- ACCGAAAA — lower, 0.26
- AGCAACTA — lower, -0.0755
- AGAATCAT — lower, -0.259
- AATCACAT — lower, 0.0324
- CGTGGTCC — lower, -0.0363
- CGCCGGCC — higher, 0.396
- AGCCGGCG — lower, 0.352
- CGCCGCCG — lower, 0.276
- CGGCGCCA — lower, 0.246
- CGCCGGCG — higher, 0.422
- AGGCGCCG — lower, 0.0638
- GGCCGGCC — lower, 0.367
- CGCCGGCA — lower, 0.349
- CGGCGCCG — higher, 0.406
- CCGACCGA — higher, 0.422
- GGGACCGA — lower, 0.329
- CCGACCGG — higher, 0.428
- AGGACCTA — lower, 0.095
- CGGACCGC — lower, 0.367
- GGGACCTA — lower, 0.116
- CGGACCTA — higher, 0.425
- ACGACCGA — lower, 0.275
- CGGACCGA — higher, 0.423
- ACGACCGG — lower, 0.292
- GCGACCGA — lower, 0.253
- CCGACCGC — lower, 0.181
- AGTAGCGG — lower, 0.216
- ACCTCTCG — lower, -0.0768
- CCAGGCCC — lower, -0.0511
- CGCGGCCG — lower, 0.27
- ACTACGGA — lower, 0.238
- TATCAGAA — lower, 0.0826
- AATCCTAT — lower, 0.204
- GTCCTACA — lower, 0.145
- ATCTGGCG — lower, 0.0049
- AAGCGTAC — lower, -0.292
- CGGACCAC — lower, 0.279
- CGGACCCG — higher, 0.387
- CGGACCAA — higher, 0.383
- TCGACCAA — lower, -0.331
- CGGACCCC — lower, 0.233
- AGGACCCG — lower, 0.218
- TCGACCGA — higher, 0.393
- CGGACCAG — lower, 0.304
- TCGACCCA — lower, -0.221
- GGAATCAC — lower, 0.196
- AGAGTAAT — lower, 0.076
- CGGTGAGA — lower, 0.12
- ATCAACAT — lower, -0.109
- ACCCCCAG — lower, -0.25
- CTATTTCC — higher, 0.397
- CTATTTCA — lower, -0.0144
- ATATTTCC — higher, 0.427
- CTATTTTC — lower, 0.0335
- ATATTTCA — lower, -0.15
- ATATTTCG — lower, 0.235
- AACTTTCA — lower, -0.106
- CGGTCATC — lower, 0.192
- CGGTCGTA — higher, 0.383
- CGGTCTGA — lower, 0.205
- GGGTCGTA — lower, 0.0749
- GGGTCTTA — lower, 0.0728
- CGGTCGTC — lower, 0.165
- CGGTCATA — higher, 0.411
- GGGTCATA — lower, -0.00686
- CGGTCTTA — higher, 0.404
- TAGACCCA — lower, -0.194
- ATCACGGC — lower, 0.134
- ACAAAAGC — lower, 0.0095
- CATGGGTC — lower, -0.168
- ATCGGCAG — lower, 0.315
- ATCGGCCG — higher, 0.443
- ATCGGCGG — higher, 0.408
- AACGGCCG — higher, 0.405
- ATCGGCGC — lower, 0.343
- ATCGGGCC — lower, 0.324
- AGCGGCGG — lower, 0.291
- CTCGGCCC — lower, 0.336
- AACGGCCT — lower, 0.074
- AACGGCCA — lower, 0.183
- ATCGGCCA — lower, 0.253
- ATCTGCGC — lower, 0.00257
- CTATAGGC — lower, -0.0955
- CGACCACG — lower, 0.0929
- GGGTGGAC — lower, 0.132
- GATGGTGC — lower, -0.29
- GACGGAAC — lower, 0.174
- ACCGGAAC — higher, 0.403
- CCCGGAAC — lower, 0.31
- ACCGGAAA — higher, 0.417
- GCCGGAAC — lower, 0.371
- AGCGGAAA — lower, 0.318
- AGCGGAAC — lower, 0.243
- GGCGGAAC — lower, 0.257
- ACCGGAAG — lower, 0.333
- CCGCAACG — lower, 0.216
- GCATATCA — lower, 0.0762
- CTACTCCA — lower, -0.0772
